{
  "source": "PubChem BioAssay (EPA / NIEHS)",
  "note": "Several values for one entry are separate records, joined by “and”; a condition that tells them apart may be missing. Equal values may be shown once. Records with an inconclusive call do not appear. The source holds several records for some structures; these can differ, active in one and inactive in another. Activity calls are given as the source filed them. The calls were made as follows: active = hit-call score of the fitted dose curve at least 0.9, where 1 is the maximum; inconclusive = response in the unintended direction; inactive = score below 0.9.",
  "data": [
    {"assay": "TOX21_p53_BLA_p2_viability: Viability Assessment in the Tox21 HCT-116 p53 Agonism Beta-lactamase Assay, Phase 2 (AID 2283591);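 also: compound exposure lasted 16 h at 37 °C; actives lower the ATP signal meaning cytotoxicity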", "description": "TOX21_p53_BLA_p2 is a cell-based, single-readout assay that uses HCT116, a human intestinal cell line, […] in a 1536-well plate.TOX21_p53_BLA_p2_viability is an assay readout measuring cellular ATP content and detected with CellTiter-Glo Luciferase-coupled ATP quantitation.TOX21_p53_BLA_p2_viability used a type of viability reporter where loss-of-signal activity can be used to understand changes in the cell viability. Furthermore, this assay endpoint can be referred to as a secondary readout, because this assay has produced multiple assay endpoints where this one serves a viability function. To generalize the intended target to other relatable targets, this assay endpoint is annotated to the cell cycle intended target family, where the subfamily is cytotoxicity.\nThawing Method: Place 14 mL of pre-warmed thaw medium into a 15 mL of conical tub. Remove the vial of cells to be thawed from liquid nitrogen and thaw rapidly by placing at 37C in a water bath with gentle agitation for 1-2 minutes. Decontaminate the vial by wiping with 70% ethanol before opening in a biological safety cabinet. Transfer the vial contents drop-wise into 14 mL of thaw medium in a sterile 15-mL conical tub. Centrifuge cells at 900 rpm for 4 minutes and resuspend in thaw medium. Transfer contents to the T75 tissue culture flask containing Thaw Medium and place flask in a humidified 37C/5% CO2 incubator. Switch to growth medium at first passage.Propagation Method: Aspirate medium, rinse once in DPBS, add 0.25% Trypsin/EDTA and swirl to coat the cell evenly. Add an equal volume of Growth Medium to inactivate Trypsin after 2-3 minutes incubation at 37C. Centrifuge cells at 900 rpm for 4 minutes and resuspend in growth medium. Cell should be passage or fed at least twice a week.Assay Protocol: Harvest cells from culture in growth medium and resuspend in assay medium. 2.2 Dispense 4000 cells/5 uL/well into 1536-well black/clear bottom plates using a Multidrop dispenser. After the cells were incubated at 37C for 5 hours, 23 nL of compounds dissolved in DMSO were transferred to the assay plate by a PinTool resulting in a 217-fold dilution. Incubate the plates for 16 hours at 37C, 5% CO2. Add 1 uL of 6X LiveBLAzer FRET B/G (CCF4-AM) Substrate Mixture to each well using a BioRAPTR dispenser and incubate the plates at room temperature for 2 hours. Measure fluorescence intensity at 460 and 530 nm emission and 405 nm excitation by an Envision detector. Data is expressed as the ratio of 460nm/530nm emissions. Add 4 uL of Cell-titer Glo to each well using BioRAPTR and incubate the plates at room temperature for […]. For cell viability readout that measures cytotoxicity, 4 ul/well of CellTiter-Glo reagent was added into the assay plates using a Flying Reagent Dispenser. After 30 min incubation at room temperature, the luminescence intensity in the plates was measured using a ViewLux plate reader.", "values": [
      {"smiles": "CC(C)(C)c1ccc(O)c(C(C)(C)C)c1", "AC50": "42.4 µM (active)", "outcome": "inactive"},
      {"smiles": "CC(C)(C)CC(C)(C)c1ccc(O)c(-n2nc3ccccc3n2)c1", "outcome": "inactive"},
      {"smiles": "CC(O)CO", "note": "(stereo not given)", "outcome": "inactive"},
      {"smiles": "CC#C[C@]1(O)CC[C@H]2[C@@H]3CCC4=CC(=O)CCC4=C3[C@@H](c3ccc(N(C)C)cc3)C[C@@]21C", "outcome": "inactive"},
      {"smiles": "CCCCCCCCCCCCCCCS(=O)(=O)Oc1ccccc1", "outcome": "inactive"},
      {"smiles": "O=C1OC2(c3ccccc31)c1cc(Br)c(O)c(Br)c1Oc1c2cc(Br)c(O)c1Br", "outcome": "inactive"},
      {"smiles": "OCCC(F)(F)C(F)(F)C(F)(F)C(F)(F)C(F)(F)C(F)(F)C(F)(F)C(F)(F)F", "outcome": "inactive"},
      {"smiles": "CC[C@H](c1ccc(O)cc1)[C@@H](CC)c1ccc(O)cc1", "AC50": "61.7 µM (active)", "outcome": "inactive"},
      {"smiles": "Cc1cc(CCN2CCN(c3nsc4ccccc34)CC2)cc2c1NC(=O)CC2(C)C", "AC50": "60.5 µM (active)"},
      {"smiles": "CCCCCCCCCCCCN1CCCC1=O", "outcome": "inactive"},
      {"smiles": "O=C(O)Cc1cc(I)c(Oc2cc(I)c(O)c(I)c2)c(I)c1", "AC50": "24.1 µM (active)"},
      {"smiles": "CCCCCCCC(=O)O", "outcome": "inactive"},
      {"smiles": "ClC1=C(Cl)C(Cl)(Cl)C(Cl)=C1Cl", "outcome": "inactive"},
      {"smiles": "OC1CCC(C2CCCCC2)CC1", "note": "(stereo not given)", "outcome": "inactive"},
      {"smiles": "c1ccc2c(c1)Cc1ccccc1-2", "outcome": "inactive"},
      {"smiles": "CCc1nn(C2CCCCC2)c2cc(C3(C#N)CCC(C(=O)O)CC3)ccc12", "note": "(stereo not given)", "outcome": "inactive"},
      {"smiles": "Oc1cc2ccccc2c2ccccc12", "AC50": "15.2 µM (active)"},
      {"smiles": "NC(=O)N1C(=O)C(C(=O)c2cc(Cl)cs2)c2cc(F)c(Cl)cc21", "note": "(stereo not given)", "outcome": "inactive"},
      {"smiles": "CC(=O)NC1(c2cccc(F)c2)CCN(CC[C@@]2(c3ccc(Cl)c(Cl)c3)CN(c3ccccc3)C(=O)CO2)CC1", "AC50": "57.1 µM (active)"},
      {"smiles": "c1ccc2cc3c(ccc4ccccc43)cc2c1", "outcome": "inactive"},
      {"smiles": "CC(=O)CC(C)(C)O", "outcome": "inactive"},
      {"smiles": "N#C[C@@H]1CC(F)(F)CN1C(=O)CNC1CC2CCC(C1)N2c1ncccn1", "note": "(stereo not given in full)", "outcome": "inactive"},
      {"smiles": "c1ccc2c(c1)ccc1ccccc12", "outcome": "inactive"},
      {"smiles": "CN1CCN(c2ccccc2/C=C2\\SCCN(c3ccc(Cl)c(Cl)c3)C2=O)CC1", "outcome": "inactive"},
      {"smiles": "CCCCCCCCCCCCCC[N+](C)(C)C", "AC50": "49.1 µM (active) and 13.3 µM (active) and 33.7 µM (active)"},
      {"smiles": "CC(C)CCCCCCOC(=O)CCCCC(=O)OCCCCCCC(C)C", "outcome": "inactive"},
      {"smiles": "Oc1cccc(O)c1", "outcome": "inactive"},
      {"smiles": "CCOC(=O)CC(O)(CC(=O)OCC)C(=O)OCC", "outcome": "inactive"},
      {"smiles": "CCc1ccc(CCOc2ccc(CC3SC(=O)NC3=O)cc2)nc1", "note": "(stereo not given)", "outcome": "inactive"},
      {"smiles": "COC(=O)CCCCC(=O)OC", "outcome": "inactive"},
      {"smiles": "O=c1c(-c2ccc(O)cc2)coc2cc(O)ccc12", "outcome": "inactive"},
      {"smiles": "Cc1oc(-c2ccccc2)nc1CCOc1ccc(C[C@H](Nc2ccccc2C(=O)c2ccccc2)C(=O)O)cc1", "AC50": "7.33 µM (active)"},
      {"smiles": "CCCCC(CC)COC(=O)CCCCC(=O)OCC(CC)CCCC", "note": "(stereo not given)", "outcome": "inactive"},
      {"smiles": "CC(C)(C)c1cccc(C(C)(C)C)c1O", "outcome": "inactive"},
      {"smiles": "CCN(CC)CCNc1ccc(CNC=O)c2sc3ccc(OC)cc3c(=O)c12", "outcome": "inactive"},
      {"smiles": "O=[N+]([O-])c1ccc(O)cc1", "outcome": "inactive"},
      {"smiles": "CCCCC(CC)COC(=O)CCCCC(=O)OCc1ccccc1", "note": "(stereo not given)", "outcome": "inactive"},
      {"smiles": "CC(C)(C)c1cc(C(C)(C)C)c(O)c(C(C)(C)C)c1", "outcome": "inactive"}
    ]}
  ]
}
